Results filed as inconclusive are left out. Activity calls are given as the source filed them. Unless noted, calls follow the shape of the dose curve; as a rule, active = well fitted curve in the direction sought with a large enough effect; inconclusive = small, poorly fitted or top-dose-only effect, or another doubt; inactive = no such curve, though single readings can be large; an effect the other way counts as inactive or inconclusive.
Assays:
[1] = NFAT Signaling Pathway (AID 444; active = well fitted curve in either direction with a large enough effect, not every such curve was filed as active;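 also: carbachol stimulus at about its EC50 of 1 µM final; % is scaled to controls: 0 for no effect and ±100 for the full control effect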); conditions: Jurkat NFAT-bla M1, carbachol, beta-lactamase ratio, 5 h; at 17.2 µM (top of the series) unless noted
Summary of the method: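 Read-out: CCF4 FRET ratio (460 nm/530 nm) after 1 h RT dye loading, used for %activity and AC50 from titration series. Cells: Jurkat NFAT-β-lactamase/M1 line, treated with compound plus 1 uM carbachol for 5 h, 37 °C.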

[2] = Stat Signaling Pathway (AID 446; active = well fitted curve in either direction with a large enough effect, not every such curve was filed as active;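 also: ME-180 cervical cancer cells given 40 pM IL-6 alongside compound; SIE-controlled beta-lactamase reporter measured as 460/530 nm FRET emission ratio; % is scaled to controls: 0 for no effect and ±100 for the full control effect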); conditions: ME-180 (cervical carcinoma) SIE beta-lactamase reporter, IL-6 stimulated, 5 h; at 17.2 µM (top of the series) unless noted
Summary of the method: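 IL-6/STAT signaling read in ME-180 cells via an SIE beta-lactamase reporter. Stimulus was 40 pM IL-6 (its AC50) for 5 hrs, so both activation and inhibition register.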

[3] = target: Glucocorticoid receptor (Homo sapiens) (UniProt P04150); test: GR-GFP Redistribution (AID 450;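 active = compounds whose dose series gives a full or clear partial fitted curve of increased nuclear translocation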; also: potency is read from the fitted curve at half-maximal effect)
Chain of Glucocorticoid receptor (Homo sapiens) (P04150 whole entry, looked up, the tested form may be a part): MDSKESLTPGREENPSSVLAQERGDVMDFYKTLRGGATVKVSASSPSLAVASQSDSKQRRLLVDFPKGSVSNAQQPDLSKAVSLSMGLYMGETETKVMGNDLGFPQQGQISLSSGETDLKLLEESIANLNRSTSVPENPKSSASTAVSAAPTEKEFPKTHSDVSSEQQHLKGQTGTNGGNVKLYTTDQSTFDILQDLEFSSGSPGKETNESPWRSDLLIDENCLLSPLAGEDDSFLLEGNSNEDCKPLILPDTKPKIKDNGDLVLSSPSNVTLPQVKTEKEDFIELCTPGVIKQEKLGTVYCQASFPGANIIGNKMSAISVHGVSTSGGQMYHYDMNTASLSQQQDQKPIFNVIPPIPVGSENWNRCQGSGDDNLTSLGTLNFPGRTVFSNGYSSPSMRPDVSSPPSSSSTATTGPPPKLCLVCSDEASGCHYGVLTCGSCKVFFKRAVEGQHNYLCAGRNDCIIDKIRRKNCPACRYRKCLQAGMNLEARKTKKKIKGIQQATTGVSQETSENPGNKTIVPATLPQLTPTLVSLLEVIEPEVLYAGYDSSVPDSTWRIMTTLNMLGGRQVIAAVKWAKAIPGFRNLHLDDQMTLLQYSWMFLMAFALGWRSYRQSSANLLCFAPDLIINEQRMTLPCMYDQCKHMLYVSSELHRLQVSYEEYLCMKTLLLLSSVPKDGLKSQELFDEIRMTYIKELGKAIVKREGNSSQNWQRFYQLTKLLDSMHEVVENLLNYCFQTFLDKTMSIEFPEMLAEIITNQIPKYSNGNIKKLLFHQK

[4] = target: Glucocorticoid receptor (Homo sapiens) (UniProt P04150); test: GR-EFC Redistribution (AID 451; calls by dose curve; also: potency is read from the fitted curve at half-maximal effect); conditions: CHO-K1 GR-EFC translocation, beta-gal luminescence, 2 h
Summary of the method: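 Translocation of GR-ED fusion to nuclear EA restores b-gal, read by luminescence after 1 h room-temperature detection. Engineered CHO-K1 biosensor cells, 1,000/well, exposed 2 h at 37 C to titrations up to 46 uM final.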

[5] = target: Mitogen-activated protein kinase 10 (Mus musculus) (UniProt Q61831); test: JNK3 AlphaScreen Assay (AID 530; active = well fitted curve in either direction with a large enough effect, not every such curve was filed as active;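 also: kinase came from lysate of stimulated human HepG2 cells; signal reports phosphorylation of biotinylated GST-cJun 1-79 at Ser73 with 10 µM ATP; % is scaled to controls: 0 for no effect and ±100 for the full control effect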)
Summary of the method: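 Room-temperature AlphaScreen kinase assay; pre-activated HepG2 lysate as JNK3 source, biotin-GST-cJun(1-79) substrate, 10 uM ATP, compound 15 min preincubation.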

[6] = target: 3',5'-cyclic-AMP phosphodiesterase 4B (Homo sapiens) (UniProt Q07343); test: qHTS Assay for Inhibitors of PDE-IV (AID 607; active = well fitted activation curve with a large enough effect in the main read-out, with a control signal flat, not every such curve was filed as active; also: % of control where 0% means no effect)
Chain of 3',5'-cyclic-AMP phosphodiesterase 4B (Homo sapiens) (Q07343 whole entry, looked up): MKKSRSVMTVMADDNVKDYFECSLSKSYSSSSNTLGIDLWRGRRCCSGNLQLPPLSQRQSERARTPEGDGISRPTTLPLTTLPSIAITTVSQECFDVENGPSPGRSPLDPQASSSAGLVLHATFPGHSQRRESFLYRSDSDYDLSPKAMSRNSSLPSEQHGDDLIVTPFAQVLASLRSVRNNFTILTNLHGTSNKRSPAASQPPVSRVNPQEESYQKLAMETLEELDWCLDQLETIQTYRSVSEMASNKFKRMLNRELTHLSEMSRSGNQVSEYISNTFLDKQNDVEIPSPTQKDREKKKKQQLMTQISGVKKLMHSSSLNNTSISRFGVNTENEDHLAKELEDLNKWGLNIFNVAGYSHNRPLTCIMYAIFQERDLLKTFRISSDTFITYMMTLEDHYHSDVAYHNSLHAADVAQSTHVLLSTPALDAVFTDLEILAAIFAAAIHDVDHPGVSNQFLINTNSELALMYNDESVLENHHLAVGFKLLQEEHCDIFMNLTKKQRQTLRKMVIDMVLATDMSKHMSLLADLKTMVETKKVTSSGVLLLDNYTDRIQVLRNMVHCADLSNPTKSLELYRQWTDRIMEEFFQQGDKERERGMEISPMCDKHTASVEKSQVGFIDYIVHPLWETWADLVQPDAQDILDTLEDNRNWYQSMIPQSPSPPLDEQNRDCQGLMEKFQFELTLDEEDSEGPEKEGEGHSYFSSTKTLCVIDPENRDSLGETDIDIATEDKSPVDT
Summary of the method: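 Live HEK293 cells with a modified cyclic nucleotide-gated (CNG) channel report intracellular cAMP via membrane-potential dye fluorescence (ex 535/em 590 nm). Endogenous PDE-IV was targeted. Compounds were tested at up to 22.9 uM final; RO 20-1724 100 uM served as control.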

[7] = target: ATP-dependent 6-phosphofructokinase (Trypanosoma brucei brucei) (UniProt O15648); test: qHTS Assay to Find Inhibitors of T. brucei phosphofructokinase: hit validation (AID 492961);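 also: luminescence reports ADP formed as PFK phosphorylates fructose-6-phosphate with ATP; % is scaled to controls: 0 for no effect and ±100 for the full control effect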
Chain of ATP-dependent 6-phosphofructokinase (Trypanosoma brucei brucei) (O15648 whole entry, looked up): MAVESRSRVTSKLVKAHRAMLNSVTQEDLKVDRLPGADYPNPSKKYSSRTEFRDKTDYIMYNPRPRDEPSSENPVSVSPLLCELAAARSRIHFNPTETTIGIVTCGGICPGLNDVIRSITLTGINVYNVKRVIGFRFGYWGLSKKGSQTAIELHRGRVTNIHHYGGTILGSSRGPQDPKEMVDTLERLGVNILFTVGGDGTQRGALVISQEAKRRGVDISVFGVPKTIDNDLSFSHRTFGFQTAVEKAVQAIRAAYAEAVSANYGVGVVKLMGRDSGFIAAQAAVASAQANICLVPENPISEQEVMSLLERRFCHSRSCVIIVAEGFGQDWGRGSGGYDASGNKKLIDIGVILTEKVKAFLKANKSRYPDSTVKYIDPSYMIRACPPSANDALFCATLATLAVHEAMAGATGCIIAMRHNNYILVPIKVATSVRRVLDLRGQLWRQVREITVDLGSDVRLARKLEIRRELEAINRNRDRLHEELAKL
Summary of the method: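 In this biochemical qHTS validation, titrated compounds were tested against 1.25 nM PFK with 0.1 mM ATP and 0.5 mM F6P. Percent activity came from controls lacking or containing enzyme.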

[8] = target: Ubiquitin carboxyl-terminal hydrolase 1 (Homo sapiens) (UniProt O94782); test: Inhibitors of USP1/UAF1: Pilot qHTS (AID 504865);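 also: rhodamine fluorescence freed from ubiquitin-rhodamine substrate followed over time; top concentration of the series differs between compounds; % is scaled to controls: 0 for no effect and ±100 for the full control effect; nearly all actives have a fitted effect of over 35% in size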
Chain of Ubiquitin carboxyl-terminal hydrolase 1 (Homo sapiens) (O94782 whole entry, looked up): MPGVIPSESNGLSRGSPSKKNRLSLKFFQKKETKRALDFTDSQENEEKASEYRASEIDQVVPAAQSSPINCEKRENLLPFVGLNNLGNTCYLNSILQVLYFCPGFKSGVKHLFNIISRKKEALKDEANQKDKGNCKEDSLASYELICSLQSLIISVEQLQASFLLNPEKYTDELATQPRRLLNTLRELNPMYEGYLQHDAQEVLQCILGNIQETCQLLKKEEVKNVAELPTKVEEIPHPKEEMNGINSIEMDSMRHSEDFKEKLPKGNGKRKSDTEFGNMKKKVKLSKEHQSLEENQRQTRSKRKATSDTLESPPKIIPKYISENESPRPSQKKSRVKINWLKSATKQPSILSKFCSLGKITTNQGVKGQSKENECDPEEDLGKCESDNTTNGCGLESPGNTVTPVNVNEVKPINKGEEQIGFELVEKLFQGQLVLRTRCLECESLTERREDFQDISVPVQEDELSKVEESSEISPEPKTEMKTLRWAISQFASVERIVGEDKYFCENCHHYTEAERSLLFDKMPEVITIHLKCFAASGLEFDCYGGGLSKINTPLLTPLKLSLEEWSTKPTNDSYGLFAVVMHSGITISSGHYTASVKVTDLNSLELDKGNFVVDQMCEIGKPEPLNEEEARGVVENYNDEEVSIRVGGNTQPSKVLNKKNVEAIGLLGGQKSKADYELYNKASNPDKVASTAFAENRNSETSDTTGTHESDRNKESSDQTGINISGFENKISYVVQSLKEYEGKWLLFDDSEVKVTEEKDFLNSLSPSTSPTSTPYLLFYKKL
Summary of the method: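 USP1/UAF1 complex (1nM) preincubated with compound 15 min at room temperature, then Ub-Rho substrate (150nM final) added. Fluorescence read kinetically at 480/540 nm, 6 reads every 60 seconds. Buffer: 50mM HEPES pH 7.8, 0.5mM EDTA, 0.1 mg/ml BSA, 1mM TCEP, 0.01% Tween-20.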

[9] = target: Luciferin 4-monooxygenase (Photinus pyralis) (UniProt P08659); test: Biochemical firefly luciferase enzyme assay for NPC (AID 624030);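 also: purified P. pyralis luciferase at 10 nM with luciferin and ATP substrate; 0% = DMSO and -100% = full luciferase inhibition by PTC124 control; nearly all actives have a fitted effect of over 70% in size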
Chain of Luciferin 4-monooxygenase (Photinus pyralis) (P08659 whole entry, looked up): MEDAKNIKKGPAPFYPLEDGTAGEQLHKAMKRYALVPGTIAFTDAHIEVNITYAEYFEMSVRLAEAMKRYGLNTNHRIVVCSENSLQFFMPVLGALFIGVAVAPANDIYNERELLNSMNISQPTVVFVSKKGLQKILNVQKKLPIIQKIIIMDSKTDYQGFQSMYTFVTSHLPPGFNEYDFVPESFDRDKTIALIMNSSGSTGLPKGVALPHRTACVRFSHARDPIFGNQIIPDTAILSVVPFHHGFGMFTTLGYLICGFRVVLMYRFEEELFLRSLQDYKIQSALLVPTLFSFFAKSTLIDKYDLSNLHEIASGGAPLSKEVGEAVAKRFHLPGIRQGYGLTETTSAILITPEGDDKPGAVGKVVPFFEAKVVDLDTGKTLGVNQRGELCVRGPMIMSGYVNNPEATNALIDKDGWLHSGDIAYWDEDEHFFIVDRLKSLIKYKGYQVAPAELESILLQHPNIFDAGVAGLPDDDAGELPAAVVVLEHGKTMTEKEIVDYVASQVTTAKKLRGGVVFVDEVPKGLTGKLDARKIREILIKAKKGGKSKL
Summary of the method: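 Direct inhibition of firefly luciferase enzyme (10 nM final, 50 mM Tris Acetate) assessed by luminescence within 5 minutes. Percent activity scaled between DMSO and PTC124 positive control, with concentration-effect curves classified by fit quality and response.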

[10] = S16 Schwann cell viability assay (CellTiter-Glo assay) (AID 624031);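 also: cellular ATP luminescence as a viability measure; plate controls were DMSO-treated cells for no effect and cell-free wells for full effect; nearly all actives have a fitted effect of over 70% in size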
Summary of the method: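 Luminescent ATP read-out (CellTiter-Glo) after 24 h compound exposure of native S16 rat Schwann cells at 37 °C. Signals were normalized between cell-free wells and DMSO-treated cells, set as 0% activity.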

[11] = S16 Schwann cell PMP22 intronic element firefly luciferase assay (AID 624032);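 also: plate controls were DMSO for no effect and PTC124 positive control mean for full effect; nearly all actives have a fitted effect of over 30% in size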
Summary of the method: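 Luciferase reporter of PMP22 intronic-element expression in stably transfected S16 rat Schwann cells, read by ONE-Glo luminescence after 24 h compound exposure at 37 C. Activity scaled between DMSO (0%) and positive-control PTC124; concentration-effect curves quality-classified.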

[12] = qHTS profiling for inhibitors of Plasmodium falciparum proliferation (AID 504749);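 also: 0% = DMSO vehicle and full inhibition = artemisinin control; nearly all actives have a fitted effect of over 60% in size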; conditions: P. falciparum in erythrocytes, SYBR Green DNA, 72 h, at 12.8 µM (top of the series)
Summary of the method: (§1)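 Three-day growth assay of blood-stage parasites in erythrocytes (0.3% parasitemia, 2.5% hematocrit) at 37 C, 5% CO2, quantified by SYBR Green DNA staining after overnight detergent lysis.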

3D7 = test: as above; conditions: P. falciparum in erythrocytes, SYBR Green DNA, 72 h; series mostly up to 28.7 µM
Summary of the method: as §1

7G8 = test: as above; conditions: P. falciparum in erythrocytes, SYBR Green DNA, 72 h; series mostly up to 28.7 µM
Summary of the method: as §1

AA1029 = test: as above; conditions: P. falciparum in erythrocytes, SYBR Green DNA, 72 h; series mostly up to 28.7 µM
Summary of the method: as §1

AS120 = test: as above; conditions: P. falciparum in erythrocytes, SYBR Green DNA, 72 h; series mostly up to 28.7 µM
Summary of the method: as §1

ATS189 = test: as above; conditions: P. falciparum in erythrocytes, SYBR Green DNA, 72 h; series mostly up to 28.7 µM
Summary of the method: as §1

ATS95 = test: as above; conditions: P. falciparum in erythrocytes, SYBR Green DNA, 72 h; series mostly up to 28.7 µM
Summary of the method: as §1

C2A = test: as above; conditions: P. falciparum in erythrocytes, SYBR Green DNA, 72 h; series mostly up to 28.7 µM
Summary of the method: as §1

CP185 = test: as above; conditions: P. falciparum in erythrocytes, SYBR Green DNA, 72 h; series mostly up to 28.7 µM
Summary of the method: as §1

CP191 = test: as above; conditions: P. falciparum in erythrocytes, SYBR Green DNA, 72 h; series mostly up to 28.7 µM
Summary of the method: as §1

CP192 = test: as above; conditions: P. falciparum in erythrocytes, SYBR Green DNA, 72 h; series mostly up to 28.7 µM
Summary of the method: as §1

CP194 = test: as above; conditions: P. falciparum in erythrocytes, SYBR Green DNA, 72 h; series mostly up to 28.7 µM
Summary of the method: as §1

CP201 = test: as above; conditions: P. falciparum in erythrocytes, SYBR Green DNA, 72 h; series mostly up to 28.7 µM
Summary of the method: as §1

CP203 = test: as above; conditions: P. falciparum in erythrocytes, SYBR Green DNA, 72 h; series mostly up to 28.7 µM
Summary of the method: as §1

CP211 = test: as above; conditions: P. falciparum in erythrocytes, SYBR Green DNA, 72 h; series mostly up to 28.7 µM
Summary of the method: as §1

CP215 = test: as above; conditions: P. falciparum in erythrocytes, SYBR Green DNA, 72 h; series mostly up to 28.7 µM
Summary of the method: as §1

CP217 = test: as above; conditions: P. falciparum in erythrocytes, SYBR Green DNA, 72 h; series mostly up to 28.7 µM
Summary of the method: as §1

CP237 = test: as above; conditions: P. falciparum in erythrocytes, SYBR Green DNA, 72 h; series mostly up to 28.7 µM
Summary of the method: as §1

CP238 = test: as above; conditions: P. falciparum in erythrocytes, SYBR Green DNA, 72 h; series mostly up to 28.7 µM
Summary of the method: as §1

CP247 = test: as above; conditions: P. falciparum in erythrocytes, SYBR Green DNA, 72 h; series mostly up to 28.7 µM
Summary of the method: as §1

CP250 = test: as above; conditions: P. falciparum in erythrocytes, SYBR Green DNA, 72 h; series mostly up to 28.7 µM
Summary of the method: as §1

CP252 = test: as above; conditions: P. falciparum in erythrocytes, SYBR Green DNA, 72 h; series mostly up to 28.7 µM
Summary of the method: as §1

CP256 = test: as above; conditions: P. falciparum in erythrocytes, SYBR Green DNA, 72 h; series mostly up to 28.7 µM
Summary of the method: as §1

C[C@H](O)[C@@H]1C(=O)N2C(C(=O)O)=C(SCCN=CN)C[C@@H]12
inactive: activity change, negative = inhibition [1] -9.39% | activity, negative = inhibition [2] -2.21% | Potency [3] > 20.6 µM | Potency [4] > 20.6 µM | Potency [5] | Potency [6] | Potency [7] | Potency [8] | Potency [9] | Potency [10] | Potency [11] | activity, negative = inhibition ([12]; parasite line A) 7.64% | activity, negative = inhibition ([12]; parasite line B) 5.5% | Potency (3D7) | Potency (7G8) | Potency (AA1029) | Potency (AS120) | Potency (ATS189) | Potency (ATS95) | Potency (C2A) | Potency (CP185) | Potency (CP191) | Potency (CP192) | Potency (CP194) | Potency (CP201) | Potency (CP203) | Potency (CP211) | Potency (CP215) | Potency (CP217) | Potency (CP237) | Potency (CP238) | Potency (CP247) | Potency (CP250) | Potency (CP252) | Potency (CP256)

— PubChem BioAssay (NCATS)
